Here are results for one compound from PubChem BioAssay (EPA / NIEHS).

The nature of assay [1]: CCTE_Shafer_MEA_dev_firing_rate_mean: CCTE's Neural Network Formation Assay for Mean Firing Rate, Shafer Lab (AID 2284031). The essentials: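 Spike frequency (spikes/recording length, averaged over active electrodes) was recorded on days 5, 7, 9 and 12 and collapsed to AUC; rat cortical cultures received compound continuously over 12 days of network development.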
Assay [2] in a line: CCTE_Shafer_MEA_dev_per_burst_spike_percent: CCTE's Neural Network Formation Assay for Percent of Spikes in a Burst, Shafer Lab (AID 2284032). The essentials: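 Value is trapezoidal AUC over recordings on days 5, 7, 9 and 12 of the well-mean fraction of spikes falling in single-electrode bursts; rat cortical cultures exposed continuously from plating, treatment renewed DIV 5 and 9, fitted downward against DMSO.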

Assay [3] is described as follows: CCTE_Shafer_MEA_dev_active_electrodes_number: CCTE's Neural Network Formation Assay for Number of Active Electrodes, Shafer Lab (AID 2284040; active = hit-call score of the fitted dose curve at least 0.9, where 1 is the maximum). The essentials:
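Counts electrodes per well firing at least 5 spikes/min, recorded on days 5, 7, 9 and 12 in rat cortical cultures dosed continuously from plating (treatment refreshed DIV 5, 9). Value is the area under the curve over recordings, fitted downward relative to DMSO.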

The nature of assay [4]: CCTE_Shafer_MEA_dev_burst_rate: CCTE's Neural Network Formation Assay for Burst Rate, Shafer Lab (AID 2284042). The essentials: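 Cells plated, treated day 0; recorded DIV 5, 7, 9, 12; fed and re-treated DIV 5, 9. Endpoint: bursts per recording time, active-electrode well mean, trapezoidal AUC, fitted in decreasing direction against DMSO baseline.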
A short description of assay [5]: CCTE_Shafer_MEA_dev_bursting_electrodes_number: CCTE's Neural Network Formation Assay for Number of Bursting Electrodes, Shafer Lab (AID 2284043; active = hit-call score of the fitted dose curve at least 0.9, where 1 is the maximum). The essentials:
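Number of electrodes reaching ≥1 burst every 2 min was recorded at DIV 5, 7, 9 and 12 and collapsed as trapezoidal area under the curve. Cultures were rat cortical neurons on MEA plates, dosed continuously from plating with medium and treatment refreshed on DIV 5 and 9.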

Assay [6] is described as follows: CCTE_Shafer_MEA_dev_burst_duration_mean: CCTE's Neural Network Formation Assay for Mean Burst Duration, Shafer Lab (AID 2284045). The essentials:
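Mean single-electrode burst duration (first to last spike), averaged over bursting electrodes per well, then integrated as area-under-curve across recordings at days 5, 7, 9 and 12. Rat cortical cultures on MEAs, compound present from plating, refreshed at feeds.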

A short description of assay [7]: CCTE_Shafer_MEA_dev_interburst_interval_mean: CCTE's Neural Network Formation Assay for Mean Interburst Interval, Shafer Lab (AID 2284046).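 Note: well-mean interburst interval of bursting electrodes as AUC over four recording days; curve fitted for decrease in interburst interval relative to DMSO.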 The essentials:
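Developing rat cortical networks on 48-well MEAs receive compound from the day of plating. Burst intervals from each active electrode are averaged per well, and AUC over the recording days is fitted in the negative direction against DMSO.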

Assay [8] in a line: CCTE_Shafer_MEA_dev_inter_network_spike_interval_mean: CCTE's Neural Network Formation Assay for Mean Inter-network Spike Interval, Shafer Lab (AID 2284047). The essentials: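 Rat cortical cultures, 1.5 x 10^5 cells/well on 48-well MEA plates; continuous exposure days 0–12, medium and compound refreshed DIV 5, 9. Mean time between consecutive network-spike peaks; AUC across DIV 5/7/9/12; DMSO baseline, negative fitting direction.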

Assay [9] is described as follows: CCTE_Shafer_MEA_dev_network_spike_number: CCTE's Neural Network Formation Assay for Number of Network Spikes, Shafer Lab (AID 2284048).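 Note: synchronized bursts across electrodes counted on days 5 7 9 12 and integrated as AUC.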 The essentials: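 Number of network spikes (coordinated firing across electrodes) recorded on days 5, 7, 9 and 12 and summarised as area under the curve. Rat cortical cultures on MEA, continuous compound exposure with full medium/treatment exchange at DIV 5 and 9.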

Assay [10] can be described thus: CCTE_Shafer_MEA_dev_network_spike_peak: CCTE's Neural Network Formation Assay for Mean Number of Electrodes in Network Spike, Shafer Lab (AID 2284049).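 Note: fitted for loss of signal meaning fewer electrodes in network spikes than DMSO.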 The essentials:
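Rat cortical primary culture, 1.5 x 10^5 cells/well, 48-well MEA (16 electrodes/well). Dosing day 0 through DIV 12, full media/compound exchange DIV 5, 9. AxIS adaptive spike detection; AUC over days 5/7/9/12; loss-of-signal vs DMSO.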

Assay [11] can be described thus: CCTE_Shafer_MEA_dev_spike_duration_mean: CCTE's Neural Network Formation Assay for Mean Spike Duration, Shafer Lab (AID 2284051).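 Note: mean network spike duration pooled as area under curve over DIV 5 to 12 recordings.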 The essentials:
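Readout is the average length of network spikes, clustered firing across electrodes, summed over DIV 5, 7, 9 and 12 as area under the curve. Neurons from rat cortex developed networks on MEA plates under continuous 12-day exposure.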

The nature of assay [12]: CCTE_Shafer_MEA_dev_network_spike_duration_std: CCTE's Neural Network Formation Assay for Standard Deviation of Network Spike Duration, Shafer Lab (AID 2284052).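 Note: hits are decreases in network spike duration SD versus DMSO vehicle.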 The essentials: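 Read-out is the trapezoidal area-under-the-curve across recordings made on days 5, 7, 9 and 12, fitted in the negative direction against DMSO baseline. Neurons were primary rat cortical cells treated from day 0, with treatment renewed at each feed.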

Assay [13] can be described thus: CCTE_Shafer_MEA_dev_per_network_spike_spike_number_mean: CCTE's Neural Network Formation Assay for Mean Number of Spikes in a Network Spike, Shafer Lab (AID 2284053). The essentials: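 Continuous twelve-day exposure of developing rat cortical networks grown over 16 microelectrodes per well; spontaneous firing is captured at four time points, and the per-network-spike spike number is integrated over development by trapezoidal AUC.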

Assay [14] is described as follows: CCTE_Shafer_MEA_dev_per_network_spike_spike_percent: CCTE's Neural Network Formation Assay for Percent of Spikes in a Network Spike, Shafer Lab (AID 2284054). The essentials:
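Metric: fraction of spikes falling in a 0.05 s window at network-spike peaks. Recordings were made on days 5, 7, 9 and 12 and collapsed by trapezoidal AUC. Cultures were rat cortical neurons on MEA plates, dosed continuously from plating, re-dosed at media changes.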

The nature of assay [15]: CCTE_Shafer_MEA_dev_LDH: CCTE's Lactate Dehydrogenase Assay for Cytotoxicity in the Neural Network Formation Assay, Shafer Lab (AID 2284068; active = hit-call score of the fitted dose curve at least 0.9, where 1 is the maximum;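 note: exposure for twelve days from plating with re-dosing on DIV 5 and 9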). The essentials: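 Cytotoxicity companion to network-formation recordings: rat cortical neurons received compound over 12 days of development, re-dosed at DIV 5 and 9 feeds. Viability was inferred from LDH enzyme activity relative to DMSO.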

Assay [16] can be described thus: CCTE_Shafer_MEA_dev_mutual_information_norm: CCTE's Neural Network Formation Assay for Mutual Information Normalization, Shafer Lab (AID 2284091). The essentials:
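Shared information across electrodes, tracked on days 5, 7, 9 and 12 of network development and collapsed as trapezoidal area under the curve. Rat cortical cultures were treated continuously from plating, with treatment renewed at feeds on DIV 5 and 9; DMSO baseline, negative-direction fit.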

A short description of assay [17]: IUF_NPC1a_proliferation_area_72hr: Leibniz Research Institute for Environmental Medicine (IUF) 72-hour Neural Progenitor Cell Proliferation Area Assay (NPC1a) (AID 2284208). The essentials: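 Read-out: increase in sphere area over 72 h by automated phase-contrast imaging, fitted in positive direction versus DMSO baseline. One hNPC sphere (0.25-0.35 mm) per well in EGF/FGF medium; growth-factor withdrawal served as positive control.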

Assay [18] can be described thus: IUF_NPC1_viability_72hr: Viability Assessment at 72 hours in the Leibniz Research Institute for Environmental Medicine (IUF) Neural Progenitor Cell Proliferation Assay (NPC1) (AID 2284209). The essentials: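 Viability was measured by resazurin-to-resorufin fluorescence (alamar blue) after 72 h of continuous exposure without compound renewal. Each well held one hNPC sphere (gestational week 16-19 fetal cortex, 0.25-0.35 mm) cultured in EGF/FGF proliferation medium at 37C and pH 7.2-7.6.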

A short description of assay [19]: CCTE_Mundy_HCI_Cortical_Synap_Neur_Matur_NeuriteSpotCountPerNeuriteLength: CCTE's Synaptogenesis and Neurite Maturation Assay in rat cortical cells for Neurite Spot Count per Neurite Length, Mundy Lab (AID 2284210). The essentials: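 Synaptophysin spots per unit neurite length, measured by automated imaging of MAP2/synaptophysin/Hoechst-stained neurons. Cultures from rat cortex received chemical at DIV 7 with media change through DIV 12; glial growth arrested by AraC at DIV 5; DMSO baseline.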

Assay [20] in a line: CCTE_Mundy_HCI_Cortical_Synap_Neur_Matur_BPCount: CCTE's Synaptogenesis and Neurite Maturation Assay in rat cortical cells for Branch Point Count, Mundy Lab (AID 2284211). The essentials: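 HCI read-out of branch points from MAP2/synaptophysin/Hoechst immunofluorescence; rat cortical cultures, AraC DIV 5, dosing DIV 7, fixed DIV 12; fit in positive direction vs DMSO baseline.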

Assay [21] is described as follows: CCTE_Mundy_HCI_Cortical_NOG_NeuriteCount: CCTE's Neurite Outgrowth Assay in rat cortical cells for Neurite Count, Mundy Lab (AID 2284212).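 Note: cells fixed about two days after chemical exposure began.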 The essentials: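 Rat cortical primary cells; compound added 2 h post-plating, 1/10 dilution of working solution. Anti-betaIII-tubulin/AF488 ICC; ArrayScan neurite count vs DMSO.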
Assay [22] in a line: CCTE_Mundy_HCI_Cortical_NOG_NeuriteLength: CCTE's Neurite Outgrowth Assay in rat cortical cells for Neurite Length, Mundy Lab (AID 2284213). The essentials:
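First, rat primary cortical cells were plated and, 2 h later, given test chemical as a 1/10 dilution. Finally, βIII-tubulin immunostaining enabled automated imaging of neurite length.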

SMILES strings stand for the structures. Inconclusive results are not listed. The source made the active and inactive calls. Rule for the calls, unless noted: active = hit-call score of the fitted dose curve at least 0.9, where 1 is the maximum; inactive = score below 0.9.

Regarding `CCOP(=S)(OCC)SCS(=O)C(C)(C)C` (configuration not stated), the outcome in [1], in assay [2], in assay [3], in assay [4], in assay [5] and in assay [6] was inactive. Further, the compound was called inactive in assay [7], in assay [8], in assay [9], in [11], in [12] and in assay [13]. In addition, the call in [14], in assay [15], in assay [16], in [17], in assay [18] and in assay [19] was inactive. The compound was classed as inactive in [20], in [21] and in assay [22]. The AC50 in assay [10] was 555 nM (active).

In general, AC50 refers to the concentration at which the activity in the assay is half-maximal.
